This is an account of results in PubChem BioAssay AID449762 (Southern Research Specialized Biocontainment Screening …, 2010).

Hit rate of the full screen: of about 330,000 compounds, about 1,900 (0.58%) were called active. About 4% were inconclusive and are not listed. Only a sample is shown. Measured potencies and affinities stand elsewhere. Values without a mark were called inactive. Rule as the data show it: inconclusive = inhibition above about 70% without an active follow-up result; inactive = below that.

This assay can be described thus: M. tuberculosis growth inhibition, HTS (AID 449762).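 Also: bacterial growth assessed after seven days of incubation.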 The conditions noted are these: M. tuberculosis H37Rv growth inhibition, 7H9 media; at 25 µM; stronger effect = higher value.
On to `O=C1CCCC2=C1C(c1ccco1)Nc1ccc(C(=O)c3ccccc3)cc1N2` (centres undefined), for which the inhibition was 1.55%. With `O=C1CCCC2=C1C(c1ccccn1)Nc1ccc(C(=O)c3ccccc3)cc1N2` (centres undefined), the inhibition was -10.7%. As for `O=C(NCc1cccnc1)c1cccc(OC2CCN(Cc3ccc(CO)o3)CC2)c1`, the inhibition is 3.84%. Take `CCOC(=O)N1CCc2c(sc(NC(C)=O)c2C(N)=O)C1`: the inhibition is -2.99%.

As to `CCOC(=O)N1CCc2c(sc(NC(=O)C3=COCCO3)c2C(N)=O)C1`, the inhibition was -6.06%. For `CCOc1ccccc1NC(=O)COC(=O)CC(NC(N)=O)c1ccc(Cl)cc1` (centres undefined), the inhibition is 3.03%. On to `CCc1c(C)sc2nc3c(C(=O)N4CCOCC4)cc(C(=O)c4ccccc4O)cn3c(=O)c12`, for which the inhibition is 51.4%. Consider `COC(=O)c1cc(C(=O)c2cc(F)ccc2O)cn2c(=O)c3c(C)c(C)sc3nc12`, for which the inhibition is 3.12%. With `CC(=NCc1cccnc1)c1c(O)n(-c2ccccc2)c(=O)[nH]c1=O`, the inhibition is -3.76%.

Regarding `COc1ccc(O)c(-c2cc(-c3ccc(F)cc3)n[nH]2)c1`, the inhibition is 0.76%. For `COC(=O)c1cc(-c2ccc(OC)cc2)n[nH]1`, the inhibition is -1.36%. In the case of `Cc1nc(SCc2c(F)cccc2Cl)n[nH]1`, the inhibition was -11.2%. In the case of `CCSC(=Nc1ccccc1)Nc1ccccc1`, the inhibition is -1.05%. Take `COc1ccc(C(CC(=O)NC(C)c2ccc(-c3ccccc3)cc2)NC(C)=O)cc1` (centres undefined): the inhibition was 3.36%. Consider `Cc1cc(=O)[nH]c(N/N=C/c2c(O)n(-c3ccccc3)c(=O)c3ccccc23)n1`, for which the inhibition was 31.9%. Take `Cc1nnc(N/N=C/c2c(O)n(-c3cccc(C(F)(F)F)c3)c(=O)c3ccccc23)[nH]c1=O`: the inhibition is 3.05%. Regarding `CNS(=O)(=O)c1ccc2c(c1)oc(=O)c1cc(S(=O)(=O)NC)ccc12`, the inhibition is -1.49%. Take `Cn1c(=N)n(CC(=O)c2cccs2)c2ccccc21`: the inhibition was -0.34%. Regarding `COc1ccc(-c2ccnc3nc(N4CCOCC4)nn23)cc1`, the inhibition is 1.34%. Regarding `c1ccc(-c2ccnc3nc(N4CCN(c5ccccc5)CC4)nn23)cc1`, the inhibition was -7.9%.

As for `C[C@H]1CN([C@@H](C)CO)C(=O)Cc2cc(NS(C)(=O)=O)ccc2O[C@@H]1CN(C)Cc1ccc(Cl)c(Cl)c1`, the inhibition is 4.73%. As to `COc1ccc(C2=Nn3c(nnc3-c3ccccc3Cl)SC2)cc1OC1CCCC1`, the inhibition is 51.6%.

Regarding `COc1ccc(C2=Nn3c(nnc3-c3ccccc3OC)SC2)cc1OC1CCCC1`, the inhibition is 63.1%.

On to `COc1ccccc1OP(=O)(Nc1cccnc1)Oc1ccccc1OC`, for which the inhibition was -4.39%. `CCN1CCN(Cc2c(OC)ccc3ccccc23)CC1`: the inhibition was 5.17%. For `C[C@H]1COC(=O)[C@H](Cc2ccc(F)cc2)CC/C=C/C[C@@H](CC(=O)N[C@@H](CO)Cc2ccccc2)C(=O)N1`, the inhibition was 7.3%. In the case of `CCOc1ccc(C(=O)NCC(=O)N2CCC(C)CC2)cc1OCC`, the inhibition is -0.53%. Turning to `Cc1csc(NC(=O)Nc2cccc(Cl)c2)n1`, the inhibition is -2.56%. With `Fc1ccc(NC(=S)Nc2cccc(Cl)c2)cc1` the figure was 21.8%; with `O=C(OCC(=O)N1CCc2ccccc21)c1cccnc1Cl`, -2.8%.

With `CSc1ncccc1C(=O)OCC(=O)N1CCc2ccccc21`, the inhibition is -3.03%. As to `CC1CCCC(NC(=O)COC(=O)COc2ccc(Br)cc2)C1C` (centres undefined), the inhibition was 10.5%. With `C/C(CCC12CC3CC(CC(C3)C1)C2)=N\NC(N)=S`, the inhibition is -13.2%.

Regarding `C/C(=N\NC(N)=S)C12CC3CC(CC(C3)C1)C2`, the inhibition is -3.2%.

Take `COc1ccc(/C=C/C(=O)N(CC(C)C)C2CCS(=O)(=O)C2)cc1` (centres undefined): the inhibition was 3.62%. On to `O=C(NCC1CCCO1)C1CC(=O)N(C2CCCCCC2)C1` (centres undefined), for which the inhibition is 5.65%. In the case of `COc1ccc(NC(=O)c2ccc(-n3cccn3)nc2)cc1`, the inhibition is -16.3%.

In the case of `CCOC(=O)C(C)Sc1ncc(OC)c(Sc2ccc(Cl)cc2)n1` (centres undefined), the inhibition is 2.61%.

In the case of `CCOC(=O)CSc1ncc(OC)c(Sc2ccc(Cl)cc2)n1`, the inhibition is 0.98%.

For `CCOc1ccc(NC(=O)c2ccc(OC)cc2)cc1`, the inhibition is -11.8%. On to `CC1Cc2ccccc2N1C(=O)CN(C)CC(=O)Nc1ccc(F)cc1` (centres undefined), for which the inhibition is -2.83%.

With `CC(=O)c1cccc(N(C(=O)c2ccco2)C(C(=O)NC2CCCC2)c2ccccc2F)c1` (centres undefined), the inhibition was 3.81%. For `CCCCn1c(N)c(N(CCC(C)C)C(=O)C2CCN(C(=O)c3ccccc3C)CC2)c(=O)[nH]c1=O`, the inhibition is -4.26%. For `COc1cc(NC(=O)C2CCCN(S(=O)(=O)c3ccc4[nH]c(=O)ccc4c3)C2)cc(OC)c1` (centres undefined), the inhibition was -0.31%.

On to `NC(=O)c1cc([N+](=O)[O-])ccc1NCc1cccnc1`, for which the inhibition is -8.59%. For the compound `CCOC(=O)c1ccccc1C(=O)OCC`, the inhibition is 7.16%. For the compound `O=C1C(Nc2ccccc2)=C(N2CCCCC2)C(=O)c2ccccc21`, the inhibition is 30.1%.

As to `Cc1ccc(NC2=C(N3CCCCC3)C(=O)c3ccccc3C2=O)cc1`, the inhibition was -7.72%. Consider `Cc1ccc(CN(C(=O)c2ccco2)C2CCS(=O)(=O)C2)cc1` (centres undefined), for which the inhibition is -3.45%.

As for `CCCN1C(=O)C2(OCCO2)c2cc(Cl)ccc21`, the inhibition is 3.45%.

For the compound `CN(C)c1ccc(N=Nc2ccccc2C(=O)OCC(=O)N2CCCCCC2)cc1`, the inhibition was 11.9%. Turning to `COC(=O)c1ccccc1NC(=O)COC(=O)c1ccccc1N=Nc1ccc(N(C)C)cc1`, the inhibition is 5.14%. Regarding `Clc1ccc(-c2cn3c(n2)SCC3)cc1`, the inhibition was 9.61%. Under `CCSc1ncc(/C=N/Nc2ccc(F)cc2)n1C` stands -4.38%; under `CCSc1ncc(/C=N/Nc2ccc([N+](=O)[O-])cc2)n1C`, -1.1%; under `Cc1cc(C(=O)NNC(=O)c2cccc(C(F)(F)F)c2)no1`, -7.27%. For `CCOc1ccc(C(=O)NC(C)(C)CC)cc1`, the inhibition was 26.1%. For the compound `CCCOc1ccc(C(=O)CCN2CCCCC2)cc1`, the inhibition was 23.5%. Turning to `CCOc1ccc(C(=O)CCN2CCCCC2)cc1`, the inhibition was 42.5%.

Consider `Cc1ccc(-c2nc(S(=O)(=O)c3ccc(C)cc3)c(SCC(=O)NCC3CCCO3)o2)cc1` (centres undefined), for which the inhibition is 8.98%. As for `CC(=O)c1ccc(NC(=O)CCc2nc3sc4c(c3c(=O)[nH]2)CCCC4)cc1`, the inhibition was 16.8%.

As for `CCn1cc(Br)c(C(=O)NC(=S)Nc2ccc(C(=O)OC)cc2)n1`, the inhibition was 9.85%. Under `COc1ccc(NC(=S)NC(=O)c2cncc(Br)c2)cc1` stands -11.5%; under `CCn1cc(Br)c(C(=O)Nc2ccc(OC)cc2)n1`, -0.58%. Take `CC(C)OC(=O)c1ccc(NC(=O)c2cncc(Br)c2)cc1`: the inhibition was 33%.

Take `CN1CCN(CCc2nc3cc(NC(=O)c4ccco4)ccc3n2C)CC1`: the inhibition was 3.05%. As to `O=S(=O)(NCCc1cn2ccccc2n1)c1ccc(F)c(C(F)(F)F)c1`, the inhibition is -2.32%. With `CCCOc1ccc(OCCn2nc(C(=O)O)c3ccccc3c2=O)cc1` the figure was 1.16%. Under `O=c1[nH]c(=O)n(Cc2ccc(Oc3ccccc3)cc2)cc1Br` stands 2.82%; under `CCc1nnc(NC(=O)CN2CCN(c3ccccc3F)CC2)s1`, 5.55%.

`CC(C)C(=O)NNC(=O)CN1CCN(c2nc(-c3ccccc3)cs2)CC1`: the inhibition is -10.4%. For `CC(=O)Nc1cccc(C(=O)N2CCN(Cc3ccccc3)CC2)c1`, the inhibition is -9.84%. `CC(C)CC(=O)NC(Nc1ccc([N+](=O)[O-])cc1)C(Cl)(Cl)Cl` (centres undefined): the inhibition was 4.27%.

As for `CC(=O)NC(CC(=O)c1ccc([N+](=O)[O-])cc1)C(Cl)(Cl)Cl` (centres undefined), the inhibition is 13.4%. For the compound `COc1ccc(C(CC(=O)c2ccc(C)cc2)Nc2ccc([N+](=O)[O-])cc2)cc1` (centres undefined), the inhibition was 14.3%. Under `Cc1ccc(NCC(=O)c2ccc([N+](=O)[O-])cc2)cc1` stands 8.11%. With `OC(COc1ccc(Br)cc1)Cn1ccnc1` (centres undefined), the inhibition is -0.05%.

As for `O=C(NN1CCOCC1)c1ccc(Cl)s1`, the inhibition was -0.84%. Regarding `O=C(COC(=O)C1CCC1)Nc1ncc(Cl)cc1Cl`, the inhibition is -10.9%. With `COc1ccc(N2CCN(c3ccc(NC(=O)C4CCCCC4)cc3C#N)CC2)cc1` the figure was 7.01%. As to `Clc1ccc(CNc2ccc(CNc3ncn[nH]3)cc2)cc1`, the inhibition was 2.69%. Consider `Cc1cc(C)nc(Nc2ncn[nH]2)n1`, for which the inhibition is 6.87%. With `CC1C(=O)N2CCCc3cc(NC(=O)C(=O)NCCc4ccc(F)cc4)cc1c32` (centres undefined), the inhibition is 39.4%. Regarding `CC(C)c1nnc(NC(=O)CCC(=O)N2CCN(c3cccc(Cl)c3)CC2)s1`, the inhibition was 25.5%. Turning to `CC(C)c1nnc(NC(=O)CCC(=O)N2CCN(c3ccc(F)cc3)CC2)s1`, the inhibition was 6.66%. As to `Cc1[nH]ncc1N=Cc1ccc([N+](=O)[O-])cc1`, the inhibition was 1.43%. `CCOc1ccc(C(=O)CCC(=O)NCC(=O)Nc2c(C)cccc2C)cc1`: the inhibition is 3.97%. For `O=C1CSC2(C(=O)N3CCCc4cccc2c43)N1c1cccc(C(F)(F)F)c1` (centres undefined), the inhibition is -2.03%. Consider `O=S(=O)(c1ccc(N2CC=C(c3ccccc3)CC2)nc1)N1CCCC1`, for which the inhibition was -10.8%. Under `N=C1C(c2nc3ccccc3[nH]2)=C(O)CN1NC(=O)COc1cccc(F)c1` stands -2.89%; under `N=C1C(c2nc3ccccc3s2)=C(O)CN1NC(=O)c1c[nH]c2ccccc12`, -0.06%.

`CCN(CC)S(=O)(=O)c1ccc2c(c1)N(CC(=O)N1CCCC1)C(=O)CO2`: the inhibition is -1.21%. In the case of `O=c1oc2ccccc2cc1-c1nc(-c2ccccc2)no1`, the inhibition was 23.8%. As for `Cc1cccc(-c2noc(-c3cc4ccccc4oc3=O)n2)c1`, the inhibition is -1.72%.

As a reminder, the inhibition is the drop in the measured response relative to a control, in per cent.
